NPC1 promoter act: NPC1 promoter activation. 2.4% of 320,000 active. Potency, µM (highest dose often 9.22 µM), usual class: activators. Huh7 NPC1 promoter luciferase reporter, 24 h. AID 485313; note: nearly all actives have a fitted effect of over 60% in size
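Luminescence from an NPC1 promoter-driven luciferase reporter in stably transfected Huh7 cells was measured after 24 h compound treatment at 37 °C, followed by 10 min ambient incubation with luciferase detection reagent.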
FLuc modulator: firefly luciferase modulation, counter-screen for miR-21 project | P08659 | purified FLuc, Km substrates, luminescence inhibition | 6.9% of 360,000 active | Potency, µM (highest dose often 57.5 µM), hits mostly inhibitors; note: nearly all actives have a fitted effect of over 55% in size
Target sequence (P08659 whole entry, looked up): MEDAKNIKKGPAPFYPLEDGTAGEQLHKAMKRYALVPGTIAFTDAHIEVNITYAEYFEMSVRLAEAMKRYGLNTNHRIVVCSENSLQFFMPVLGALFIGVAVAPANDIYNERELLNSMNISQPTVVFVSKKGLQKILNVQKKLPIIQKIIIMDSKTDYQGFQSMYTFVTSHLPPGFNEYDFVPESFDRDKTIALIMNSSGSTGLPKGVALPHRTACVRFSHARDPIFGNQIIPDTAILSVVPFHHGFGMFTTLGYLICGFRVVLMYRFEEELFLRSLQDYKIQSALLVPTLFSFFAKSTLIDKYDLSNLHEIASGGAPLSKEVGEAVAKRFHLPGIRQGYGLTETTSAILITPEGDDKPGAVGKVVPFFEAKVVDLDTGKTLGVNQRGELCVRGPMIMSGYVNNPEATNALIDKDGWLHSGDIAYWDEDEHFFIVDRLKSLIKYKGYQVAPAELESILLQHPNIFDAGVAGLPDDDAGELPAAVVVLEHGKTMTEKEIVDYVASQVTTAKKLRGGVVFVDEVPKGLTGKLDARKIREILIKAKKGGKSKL
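Biochemical qHTS of compounds, final roughly 60 µM downward over six points, against 10 nM purified firefly luciferase using Km concentrations of substrates (10 uM D-luciferin, 10 uM ATP) in Tris acetate pH 7.5 buffer; luminescence output.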
Luc counter: counter-screen: inhibitors of Kinase-Glo firefly luciferase; Q27757; Kinase-Glo luciferase, ATP luminescence, 8 min; Potency, µM (doses to about 38.3 µM), usual class: inhibitors; 0.28% of 200,000 active; AID 1379; note: nearly all actives have a fitted effect of over 60% in size
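Compound is pinned into ATP-containing buffer (10 uM ATP, imidazole pH 7.2, 7 mM MgCl2). Kinase-Glo luciferase reagent is then added. Light output is recorded following an 8-min room-temperature incubation.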
SMN2 splice enh: increases expression of the SMN2 splice variant; HEK293 SMN2-luciferase splicing reporter, luminescence, 30-36 h; Potency, µM (top dose mostly 46.1 µM), most hits filed as activators; 2.8% of 210,000 active; AID 1458; note: nearly all actives have a fitted effect of over 55% in size
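HEK293 cells carry an SMN2 […]–luciferase reporter in which exon 7 inclusion puts luciferase in frame. Cells were plated 10-12 h before compound addition, then incubated 30-36 h at 37C. ONE-Glo luminescence was read; sodium butyrate at 4.5 mM final served as control.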
Rab9 prom act: activators of Rab9 promoter. Huh7 Rab9 promoter-luciferase reporter, luminescence, 24 h. AID 485297. 2.8% of 320,000 active. Potency, µM (series often up to 9.22 µM), usual class: activators; note: nearly all actives have a fitted effect of over 60% in size
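Cells were plated at 1500 per well in reduced-serum medium with 10% FBS and left 2 h. Compound in DMSO was then added for 24 h at 37 °C. Reporter signal was read by luminescence after 10 min with luciferase detection reagent.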
ELG1 genotoxic: genotoxicity induction in ELG1-luciferase HEK293T cells. HEK293T ELG1-luciferase reporter, luminescence, 16 h. Potency, µM (top dose mostly 46 µM), usual class: activators. 1.3% of 330,000 active; note: nearly all actives have a fitted effect of over 60% in size
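Genotoxicity was scored as increased ELG1-luciferase reporter signal, measured by ONE-Glo luminescence (30 min, room temperature). Compound or vehicle exposure of the HEK293T reporter cells lasted 16 hr at 37°C.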
Large screens that a line does not name were inactive. Most compounds without a hit are left out; they make up all but 7.5% or so of the library. Calls come from the whole dose curve; as a rule, active = well fitted curve in the direction sought with a large enough effect; inconclusive = small, poorly fitted or top-dose-only effect, or another doubt; inactive = no such curve, though single readings can be large; an effect the other way counts as inactive or inconclusive.

Cc1cccc(Nc2ncc3c(n2)CC(C)CC3=O)c1 (stereo not given)	NPC1 promoter act 3.5µM, FLuc modulator 9.5µM, SMN2 splice enh 11µM, Rab9 prom act 3.5µM, ELG1 genotoxic 4.6µM
Cc1ccc(-n2nnnc2CCl)cc1	none (no result: SMN2 splice enh)
CC(C)Oc1ccc(C(=O)NCC(c2ccc(N(C)C)cc2)N2CCCC2)cc1 (stereo not given)	none (no result: NPC1 promoter act, Luc counter, SMN2 splice enh, Rab9 prom act, ELG1 genotoxic)
CCCCCCn1nc(C(=O)Nc2nc3c(s2)CCCC3)c2ccccc2c1=O	none
COCCN(C(=O)Nc1ccc(OC)cc1)c1nc2ccccc2s1	none (no result: Luc counter, SMN2 splice enh)
O=C(N/N=C/c1ccc([N+](=O)[O-])o1)c1ccc(NS(=O)(=O)c2cccs2)cc1	FLuc modulator inconclusive (no result: Luc counter, SMN2 splice enh)
Cc1ccc(NC(=O)C2CCCN(c3cnccn3)C2)cc1Cl (stereo not given)	none (no result: NPC1 promoter act, Luc counter, Rab9 prom act, ELG1 genotoxic)
Cc1ccc(-n2nc(C)c3c(C)cc(=O)n(CC(=O)NC(C)c4ccccc4)c32)cc1 (stereo not given)	none (no result: NPC1 promoter act, Luc counter, SMN2 splice enh, Rab9 prom act, ELG1 genotoxic)
COc1cccc2cc(-c3nc(-c4cccs4)cs3)c(=O)oc12	NPC1 promoter act 3.5µM, FLuc modulator 5.4µM, SMN2 splice enh 14µM, Rab9 prom act 3.5µM, ELG1 genotoxic inconclusive
Cc1c(C(=O)NCCCn2ccnc2)oc2ccccc12	none
O=C(CN1CCCc2ccccc21)N/N=C/c1ccccc1	none
CCc1ccc2[nH]c(=O)c(-c3ccccc3)c(O)c2c1	FLuc modulator 21µM (no result: Luc counter, SMN2 splice enh)
Cc1ccc2oc(-c3ccccc3)nc2c1	NPC1 promoter act 1.1µM, FLuc modulator 0.6µM, Luc counter inconclusive, SMN2 splice enh inconclusive, Rab9 prom act 3.2µM, ELG1 genotoxic inconclusive
O=C1Nc2ccccc2S/C1=C\C(=O)N1CCCC1	FLuc modulator 12µM, Luc counter inconclusive, SMN2 splice enh 13µM, Rab9 prom act 3.5µM
CCOC(=O)c1c(C)[nH]c(N=Nc2cc(C(=O)O)cc(C(=O)O)c2)c1C	FLuc modulator 16.9µM (no result: Luc counter, SMN2 splice enh)
Cc1ccc(C)c(N2CCN(C(=O)C3CCN(S(=O)(=O)c4cccc5nsnc45)CC3)CC2)c1	none
O=C(CCc1ccccc1)Nc1cccnc1Cl	none (no result: Luc counter, SMN2 splice enh)
COc1ccc(CN2C(=O)c3cccc4cccc2c34)cc1F	none (no result: Luc counter, SMN2 splice enh)
CCN(CC)c1ccc(NC(=O)COC(=O)COc2ccccc2[N+](=O)[O-])cc1	none
Cc1cc(C)n(CCC(=O)Nc2ccc3c(c2)OCCO3)n1	FLuc modulator inconclusive (no result: Luc counter, SMN2 splice enh)
Cc1cc(C2=NNC(=NC3CC3)SC2)c(C)n1-c1ccccc1F	FLuc modulator 0.21µM, Luc counter 11µM
Cc1ccc(CSc2nnc(SCC(=O)N/N=C/c3c[nH]c4ccccc34)s2)cc1	FLuc modulator inconclusive, ELG1 genotoxic inconclusive
O=c1[nH]c(=O)n([C@@H]2C[C@H](O)[C@H](CO)O2)cc1C(F)(F)F	none (no result: NPC1 promoter act, FLuc modulator, Rab9 prom act, ELG1 genotoxic)
CCOC(=O)C1(Cc2ccccc2Cl)CCN(C(=O)CCn2ccnc2C)CC1	FLuc modulator 19µM, Rab9 prom act inconclusive (no result: SMN2 splice enh)
Cc1cc(C(=O)NNC(=S)NC2CCCCC2)cs1	NPC1 promoter act inconclusive, Rab9 prom act 1.3µM (no result: Luc counter, SMN2 splice enh)
CCC(=O)N1CCN(c2nc(-c3ccc(Cl)cc3)cs2)CC1	FLuc modulator 27µM
CC(C)C(=O)Nc1nnc(S(=O)(=O)N(C)Cc2ccc(F)cc2)s1	none (no result: NPC1 promoter act, Luc counter, SMN2 splice enh, Rab9 prom act, ELG1 genotoxic)
COC(=O)CSc1ncc2c(n1)-c1ccccc1N(Cc1ccc(Cl)cc1)S2(=O)=O	none (no result: NPC1 promoter act, Luc counter, SMN2 splice enh, Rab9 prom act, ELG1 genotoxic)
CCCCNC(=O)c1cc2ccccc2s1	FLuc modulator 17µM, Rab9 prom act inconclusive
O=C(Nc1nc(-c2nc3ccccc3s2)cs1)c1ccco1	NPC1 promoter act inconclusive, FLuc modulator inconclusive, SMN2 splice enh 22.4µM, Rab9 prom act inconclusive, ELG1 genotoxic inconclusive
CCOc1ccc(Nc2nc(Cc3nnc(SCC(=O)O)o3)cs2)cc1	FLuc modulator 8.5µM
O=C(N/N=C/c1ccc(-c2cccc([N+](=O)[O-])c2)o1)c1ccccc1O	FLuc modulator 11µM, Rab9 prom act inconclusive
O=C(CSc1nncs1)N1CCN(C(=O)c2ccco2)CC1	none (no result: Luc counter, SMN2 splice enh)
O=C(NCCCNC(=O)c1ccc(-c2cccc(Cl)c2)o1)c1cnccn1	none (no result: Luc counter, SMN2 splice enh)
Cc1cc(C(=O)N/N=C/c2ccc(N(C)C)o2)cs1	FLuc modulator inconclusive (no result: Luc counter, SMN2 splice enh)
O=C(O)c1cccc(N2C(=O)c3ccc(Oc4ccc(Cl)cc4)cc3C2=O)c1	FLuc modulator 7.6µM (no result: Luc counter, SMN2 splice enh)
Cc1ccnc(NC(=O)Nc2cccc(F)c2)c1	NPC1 promoter act 1.58µM, FLuc modulator 0.953µM, SMN2 splice enh 3.55µM, Rab9 prom act 1µM, ELG1 genotoxic 0.92µM
CN(C(=O)c1cc2sccc2n1C)C1CCCCC1	NPC1 promoter act 4µM, FLuc modulator 13µM, SMN2 splice enh 13µM, Rab9 prom act 3.2µM, ELG1 genotoxic inconclusive
CCn1nc(C)c(Br)c1-c1nc(-c2ccc(C)cc2)no1	FLuc modulator 15µM (no result: Luc counter, SMN2 splice enh)
COc1ccc(-c2ccc(=O)n(CC(=O)Nc3ccccc3C(F)(F)F)n2)cc1	none (no result: NPC1 promoter act, Luc counter, SMN2 splice enh, Rab9 prom act, ELG1 genotoxic)
CC(C)c1ccc(NC(=O)N(CCc2nc3ccccc3[nH]2)C2CCCC2)cc1	FLuc modulator 7.6µM
O=S(=O)(Nc1nc2ccccc2nc1Nc1ccccc1Br)c1ccccc1	none (no result: NPC1 promoter act, Luc counter, Rab9 prom act, ELG1 genotoxic)
CC(=O)OCc1cnc(C)c2oc(=O)c(C(=O)Nc3ccc(C)cc3Cl)cc12	none (no result: NPC1 promoter act, Luc counter, SMN2 splice enh, Rab9 prom act, ELG1 genotoxic)
